# Assay results taken from PubChem BioAssay (EPA / NIEHS).
# The source made the active and inactive calls. Rule for the calls: active = hit-call score of the fitted dose curve at least 0.9, where 1 is the maximum; inactive = score below 0.9.
# Assay: ATG_NFI_CIS: Attagene CIS-FACTORIAL HepG2 Assay for human Nuclear Factor I (NFI) (AID 2282989)
# Settings: HepG2 cis-regulatory reporter, NFI response element transcription; actives raise or lower the signal
# Outline: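 Read-out: reporter mRNA via RT-PCR plus capillary electrophoresis with fluorescence detection. Transiently transfected HepG2 (endogenous TF activity on cis promoters), 24 h compound exposure; gain or loss of signal fitted against DMSO.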
Compound,outcome,AC50
Brc1ccccn1,inactive,–
O=C1OC(=O)c2ccc3c4c(ccc1c24)C(=O)OC3=O,inactive,–
NCC(F)(F)C(F)(F)C(F)(F)C(F)(F)C(F)(F)C(F)(F)F,inactive,–
CC(C)(C)C(=O)C1C(=O)c2ccccc2C1=O,inactive,–
O=C1c2c(O)ccc(Nc3ccc(CCO)cc3)c2C(=O)c2c([N+](=O)[O-])ccc(O)c21,inactive,–
CC(C)OC=O,inactive,–
O=S(=O)(Cl)C(F)(F)C(F)(F)C(F)(F)C(F)(F)C(F)(F)C(F)(F)C(F)(F)C(F)(F)F,inactive,–
CC1=CCC(=O)O1,inactive,–
CC(O)C#CC(C)O (configuration not stated),–,127 µM (active)
NC(=O)C(F)(F)C(F)(F)C(F)(F)C(F)(F)C(N)=O,inactive,–
CC(C)OC(=O)COc1ccc(Cl)cc1Cl,inactive,–
CCn1c2ccccc2c2ccccc21,–,152 µM (active)
OCC(F)(F)C(F)(F)C(F)(F)CO,inactive,–
CCN(CCO)S(=O)(=O)C(F)(F)C(F)(F)C(F)(F)C(F)(F)C(F)(F)C(F)(F)C(F)(F)C(F)(F)F,inactive,–
NC(=O)C(F)(F)C(F)(F)C(F)(F)C(F)F,inactive,–
O=C=Nc1cccc2c(N=C=O)cccc12,inactive,–
CC1=CC2C3C=CC(C3)C2C1C (configuration not stated),–,100 µM (active)
O=C1C=CC(=O)N1c1ccccc1,inactive,–
O=C=NCc1cccc(CN=C=O)c1,inactive,–
O=C(O)C(F)(F)OC(F)(F)C(F)(F)OC(F)(F)C(F)(F)OC(F)(F)F,inactive,–
NC(O)(C(F)(F)F)C(F)(F)F,inactive,–
O=C(Cl)C(F)(F)C(F)(F)C(F)(F)C(F)(F)C(F)(F)C(F)(F)C(F)(F)F,inactive,–
